Most compounds without a hit are left out; they make up all but 18% or so of the library.
TDP1 inh = qHTS Assay for Inhibitors of Tyrosyl-DNA Phosphodiesterase (TDP1) | Tyrosyl-DNA phosphodiesterase 1 (Homo sapiens), Q9NUW8 | recombinant TDP1, AlphaScreen DNA substrate cleavage | Potency, µM (series often up to 130 µM), for the others: at the top dose activity change, negative = inhibition, usual class: inhibitors | 0.28% of 350,000 active | AID 485290, 2010; note: potency is the fitted concentration of half-maximal effect; % is set by controls: 0 for no effect and ±100 for the full control effect; nearly all actives have a fitted effect of over 40% in size
Target sequence (Q9NUW8 whole entry, looked up): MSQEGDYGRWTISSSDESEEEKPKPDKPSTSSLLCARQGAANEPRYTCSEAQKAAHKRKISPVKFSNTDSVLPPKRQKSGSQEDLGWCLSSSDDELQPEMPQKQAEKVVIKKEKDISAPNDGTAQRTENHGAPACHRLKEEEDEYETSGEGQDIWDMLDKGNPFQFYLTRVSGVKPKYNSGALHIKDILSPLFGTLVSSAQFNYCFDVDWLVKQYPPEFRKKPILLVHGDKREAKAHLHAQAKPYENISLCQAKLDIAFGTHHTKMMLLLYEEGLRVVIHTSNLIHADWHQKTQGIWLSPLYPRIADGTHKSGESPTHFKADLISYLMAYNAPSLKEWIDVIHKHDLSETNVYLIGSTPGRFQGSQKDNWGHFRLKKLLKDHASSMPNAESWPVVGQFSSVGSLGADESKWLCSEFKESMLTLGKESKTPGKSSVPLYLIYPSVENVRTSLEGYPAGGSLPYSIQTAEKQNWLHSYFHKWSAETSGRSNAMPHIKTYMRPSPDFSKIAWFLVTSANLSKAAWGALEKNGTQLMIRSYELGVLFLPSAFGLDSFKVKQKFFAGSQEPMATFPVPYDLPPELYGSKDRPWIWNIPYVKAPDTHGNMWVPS
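Enzyme-compound mixtures sat 15 min at room temperature, followed by a 5 min reaction with 15 nM final substrate and 10 min with AlphaScreen beads. Recombinant human Tdp1 was used at 1 nM final.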
TGFb inhibitor = qHTS for Inhibitors of TGF-b. 1.2% of 410,000 active. HepG2 CAGA-GFP TGF-b/SMAD3 reporter, GFP fluorescence, 18 h; TGF-beta stimulated, 500 pg/mL final. Potency, µM (top dose mostly 46.1 µM), for the others: at the highest dose activity, negative = inhibition, actives largely listed as inhibitors. AID 588855, 2011; note: potency is the fitted concentration of half-maximal effect; % is set by controls: 0 for no effect and ±100 for the full control effect; nearly all actives have a fitted effect of over 65% in size
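HEPG2 CAGA-GFP cells (1000/well, DMEM with 1% FBS) were pre-incubated 2 h at 37 degrees C, given compound by pin tool, then stimulated with TGF-beta at 500 pg/mL final for 18 h before per-cell GFP fluorescence imaging.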
TDP1 cell CPT = qHTS for Inhibitors of human tyrosyl-DNA phosphodiesterase 1 (TDP1): qHTS in cells in presence of CPT; chicken DT40 Tdp1-/-;hTDP1 cells + 20 nM CPT, ATP luminescence, 48 h; Potency, µM (series often up to 46.2 µM), for inactives: at the top dose activity change, negative = growth inhibition, most hits filed as inhibitors; 12% of 420,000 active; note: potency is the fitted concentration of half-maximal effect; % is set by controls: 0 for no effect and ±100 for the full control effect; nearly all actives have a fitted effect of over 55% in size
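Cell growth measured by CellTiter-Glo luminescence after a minimum 48 h, 37 C compound exposure with 20 nM CPT in Tdp1-knockout DT40 cells stably expressing hTDP1, seeded 400/well; qHTS titration format.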
DT40 TDP1 no CPT = qHTS for Inhibitors of human tyrosyl-DNA phosphodiesterase 1 (TDP1): qHTS in cells in absence of CPT; Potency, µM (top dose mostly 46.2 µM), for the others: at the highest dose activity change, negative = growth inhibition, most hits filed as inhibitors; DT40 Tdp1-/- hTDP1 cells, no CPT, ATP luminescence, 48 h; 15% of 420,000 active; note: potency is the fitted concentration of half-maximal effect; % is set by controls: 0 for no effect and ±100 for the full control effect; nearly all actives have a fitted effect of over 55% in size
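DT40 Tdp1-/-;hTDP1 cells, no CPT (DMSO vehicle only), 400 cells/well; compounds pin-transferred; ≥48 hr, 37 °C; CellTiter-Glo 30 min RT dark, luminescence read.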
HepG2 tox = qHTS for Inhibitors of TGF-b: Cytotox Counterscreen; 0.76% of 410,000 active; AID 588856, 2011; Potency, µM (top dose mostly 46.1 µM), inactives show at the top dose activity change, negative = cytotoxicity, usual class: cytotoxic; HepG2 CAGA-GFP viability, ATP luminescence, 18 h; note: potency is the fitted concentration of half-maximal effect
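CellTiter-Glo luminescence gave cytotoxicity after 18 hours at 37 degrees C. The cells were HepG2 CAGA-GFP in 1% FBS DMEM, stimulated with 500 pg/mL TGF-beta after compound addition. %Activity was normalised to no-cell wells (complete cell-killing) and DMSO (no toxicity), and curves were fitted and classified.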
IL1B secr inh = qHTS for Inhibitors of Inflammasome Signaling: IL-1-beta AlphaLISA Primary Screen; THP-1 LPS/ATP IL-1B secretion, AlphaLISA, 16 h; active compounds read low; activity change, % at 57.5 µM; AID 743279, 2014; 4.7% of 360,000 active; in the data active = activity change below about -50%; inconclusive = mostly about -30% to -49%; note: % is set by controls: 0 for no effect and ±100 for the full control effect
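Secreted IL-1B measured by AlphaLISA bead assay after 16 h compound exposure of THP-1 cells; compounds (final up to 57.5 uM) added 1 h before LPS (250 ng/mL) and ATP (1.25 mM) stimulation; lower signal means less secretion.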
* marks the source's active call; other numbers are inactive results. Unless noted, calls come from the whole dose curve; as a rule, active = well fitted curve in the direction sought with a large enough effect; inconclusive = small, poorly fitted or top-dose-only effect, or another doubt; inactive = no such curve, though single readings can be large; an effect the other way counts as inactive or inconclusive.

What do the screens show for `CC(C)Cn1c(N)c(C(=O)COC(=O)Cc2cccs2)c(=O)n(C)c1=O`?
TDP1 inh: 0%; TGFb inhibitor: -7%; TDP1 cell CPT: 18µM*; DT40 TDP1 no CPT: 23µM*; HepG2 tox: 34%; IL1B secr inh: inactive

Results for CCOC(=O)c1c(-c2ccc(C)cc2)csc1NC(=O)C1CC=CCC1C(=O)O (stereo not given) ?
TDP1 inh: inconclusive; TGFb inhibitor: 5%; TDP1 cell CPT: -7%; DT40 TDP1 no CPT: -24%; HepG2 tox: -3%; IL1B secr inh: 17

Results for COc1cccc(/C=N/NC(=O)c2ccc(COc3ccc(Cl)cc3Cl)o2)c1 ?
TDP1 inh: 8%; TGFb inhibitor: inconclusive; TDP1 cell CPT: -10%; DT40 TDP1 no CPT: -7%; HepG2 tox: -47%; IL1B secr inh: -1

Results for CC(NC(=O)c1cc(-c2ccc(Cl)cc2)on1)c1ccccc1 (stereo not given) ?
TDP1 inh: 0%; TGFb inhibitor: 0%; TDP1 cell CPT: inconclusive; DT40 TDP1 no CPT: inconclusive; HepG2 tox: 0%

Results for CCOCCCNC(=O)/C(C#N)=C/c1cc(C)c(O)c(C)c1 ?
TDP1 inh: -2%; TGFb inhibitor: 5%; TDP1 cell CPT: inconclusive; DT40 TDP1 no CPT: 23µM*; HepG2 tox: 8%; IL1B secr inh: 14

Results for CCCCC(CC)Cn1c(N)c(C#N)c2nc3ccccc3nc21 (stereo not given) ?
TDP1 inh: 2%; TGFb inhibitor: inconclusive; TDP1 cell CPT: inconclusive; DT40 TDP1 no CPT: inconclusive; HepG2 tox: 14µM*; IL1B secr inh: -19

Results for COc1cc(OC)cc(C(=O)NCC(=O)OC(C)C(=O)NC(C)C2CC3CCC2C3)c1 (stereo not given) ?
TDP1 inh: 0%; TGFb inhibitor: 0%; TDP1 cell CPT: -21%; DT40 TDP1 no CPT: -28%; HepG2 tox: -23%; IL1B secr inh: 3

What do the screens show for `CCCCN1C(=O)C(CC(=O)NCCN2CCOCC2)CC(C(=O)N(CC)CC)=C1C` (stereo not given)?
TGFb inhibitor: 13%; TDP1 cell CPT: 6%; DT40 TDP1 no CPT: -14%; HepG2 tox: 1%; IL1B secr inh: 5

What do the screens show for `C[C@@H]1CC=C[C@H]2[C@H]1C(=O)N(Cc1ccccc1)[C@H]2c1ccc(-c2ccc(F)cc2)cc1F`?
TDP1 inh: -6%; TGFb inhibitor: inconclusive; TDP1 cell CPT: 16µM*; DT40 TDP1 no CPT: 13µM*; HepG2 tox: -16%; IL1B secr inh: 57

Results for CC(=O)Nc1ccc(-c2nc3ccc(Cl)cc3[nH]2)cc1 ?
TDP1 cell CPT: -3%; DT40 TDP1 no CPT: -24%

How did Cc1ccn2c(C(=O)NNC(=O)Nc3ccc(Cl)cc3)c(C)nc2c1 do in these assays?
TDP1 inh: 5%; TGFb inhibitor: -21%; TDP1 cell CPT: -8%; DT40 TDP1 no CPT: 1%; HepG2 tox: -17%; IL1B secr inh: -8

How did Brc1ccc(-c2ccc(/C=N/Nc3nncc(-c4ccccc4)n3)o2)cc1 do in these assays?
TDP1 inh: 6%; TGFb inhibitor: -3%; TDP1 cell CPT: inconclusive; DT40 TDP1 no CPT: 18µM*; HepG2 tox: -10%; IL1B secr inh: -3

Results for O=C1CC(c2ccco2)CC(O)=C1C=Nc1ccccc1-c1ccccc1 (stereo not given) ?
TDP1 inh: 3%; TGFb inhibitor: -7%; TDP1 cell CPT: 18µM*; DT40 TDP1 no CPT: inconclusive; HepG2 tox: -21%; IL1B secr inh: -29

Results for Cc1onc(-c2ccccc2)c1C(=O)N1CCN(c2ncccc2C(F)(F)F)CC1 ?
TDP1 inh: 2%; TGFb inhibitor: -2%; TDP1 cell CPT: 23µM*; DT40 TDP1 no CPT: inconclusive; HepG2 tox: -8%; IL1B secr inh: -8

What do the screens show for `CCN(CC)c1ccc(NC(=O)c2cccnc2)cc1`?
TDP1 inh: -1%; TGFb inhibitor: 22%; TDP1 cell CPT: inconclusive; DT40 TDP1 no CPT: inconclusive; HepG2 tox: -1%; IL1B secr inh: -2

How did CCc1ccc2ncc3c(-c4ccccc4)nn(-c4ccccc4)c3c2c1 do in these assays?
TDP1 inh: -7%; TGFb inhibitor: inconclusive; TDP1 cell CPT: inconclusive; DT40 TDP1 no CPT: 13µM*; HepG2 tox: -47%

How did Cc1cccnc1C(c1ccc(F)cc1)N(C)C(=O)C1CCN(CCCOc2ccc(F)cc2)CC1 (stereo not given) do in these assays?
TGFb inhibitor: -11%; TDP1 cell CPT: inconclusive; DT40 TDP1 no CPT: inconclusive; HepG2 tox: -33%; IL1B secr inh: inconclusive

What do the screens show for `O=C(Nc1ccc(Cl)c([N+](=O)[O-])c1)c1ccc(NCCCN2CCOCC2)c([N+](=O)[O-])c1`?
TDP1 inh: 1%; TGFb inhibitor: 7%; TDP1 cell CPT: 2.3µM*; DT40 TDP1 no CPT: 2.3µM*; HepG2 tox: -15%; IL1B secr inh: 0

How did CCOC(=O)c1c(-c2cccs2)csc1NC(=O)CN1CCOCC1 do in these assays?
TDP1 inh: 3%; TGFb inhibitor: 2%; TDP1 cell CPT: inconclusive; DT40 TDP1 no CPT: 21µM*; HepG2 tox: -43%; IL1B secr inh: -17

What do the screens show for `O=C(Nc1ccc(Br)cc1)c1ccc(Br)c(S(=O)(=O)N2CCCCC2)c1`?
TDP1 inh: 12%; TGFb inhibitor: -1%; TDP1 cell CPT: inconclusive; DT40 TDP1 no CPT: 18µM*; HepG2 tox: -22%

How did NC(c1ccccc1)c1csc(NC(=O)NCC2CCCCC2)n1 (stereo not given) do in these assays?
TGFb inhibitor: -14%; TDP1 cell CPT: -84%; DT40 TDP1 no CPT: -76%; HepG2 tox: -47%; IL1B secr inh: -19

Results for CCC/C=C(\CCC)C(NS(=O)(=O)c1ccc(-c2ccccc2)cc1)c1ccc(C(=O)OC)cc1 (stereo not given) ?
TDP1 inh: -2%

How did O=C(N/N=C/c1cc(Br)c(Br)o1)c1ccc2c(c1)OCCO2 do in these assays?
TDP1 inh: 1%; TGFb inhibitor: 2%; TDP1 cell CPT: inconclusive; DT40 TDP1 no CPT: inconclusive; HepG2 tox: 14%; IL1B secr inh: -3

Results for CC(C)C[C@H](NC(=O)c1nc[nH]c1C(=O)NCC(=O)OCc1ccccc1)C(=O)OCc1ccccc1 ?
TGFb inhibitor: inconclusive; TDP1 cell CPT: inconclusive; DT40 TDP1 no CPT: inconclusive; HepG2 tox: -12%; IL1B secr inh: 0

What do the screens show for `CCOC(=O)[C@]12CCC=C1N(Cc1ccc(Cl)cc1Cl)C(=O)[C@H](CC(=O)NCc1ccccc1)C2`?
TDP1 cell CPT: inconclusive; DT40 TDP1 no CPT: 23µM*; IL1B secr inh: -64*

Results for COc1ccc(/C=C/C(=O)N2CCN(S(=O)(=O)c3ccccc3)CC2)cc1OC ?
TDP1 inh: -1%; TGFb inhibitor: -11%; TDP1 cell CPT: -7%; DT40 TDP1 no CPT: inconclusive; HepG2 tox: 18%; IL1B secr inh: -5

Bioassay records deposited in PubChem BioAssay by National Center for Advancing Translational Sciences (NCATS).
